This passage reports parasite growth results from the supplement of paper PMC4894684.

Molecules are shown by their SMILES. Structures can show the parent of a compound that is named as a salt. ± gives the standard deviation of the averaged measurements.

For this test, the system named is Toxoplasma gondii RH (in HFF). In words: parasite growth relative to the screen mean (all compounds = 100%); higher = less inhibition of parasite growth. Conditions: 5 µM; 72 h; oxygen 21 %. The method, boiled down: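 Each value is parasite growth expressed against the screen mean, averaged over two screens, where the mean of all compounds = 100%. The screen used 5 µM final compound on confluent human foreskin fibroblasts infected with RH β-Gal–GFP Toxoplasma (MOI 1:5) within 2 h and grown 72 h at 21% O2. Parasite number was measured by a CPRG β-Gal assay against in-plate standard curves.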
The compound `CN1CCc2cc(Cl)c(O)cc2[C@@H](c2ccccc2)C1` had a parasite growth of 120 ± 46%.

Compound `CNc1cc2c(Nc3cccc(Br)c3)ncnc2cn1` registered a parasite growth of 128 ± 11%.

Consider `Cc1nn(-c2ccccc2)c(C)c1C=NN1CCN(Cc2ccccc2)CC1`, for which the parasite growth came out at 141 ± 26%.

For `CC1OC2(CS1)CN1CCC2CC1` (stereo not drawn) [Cevimeline hydrochloride], the parasite growth was 148 ± 82%.

In turn, `Cc1nc2ccc(NC(=O)Nc3ccnc4cccnc34)cc2o1` showed a parasite growth of 88.83 ± 0.52%.

`C1COC(NC(C2CC2)C2CC2)=N1` [Rilmenidine hemifumarate] returned a parasite growth of 125 ± 13%.

Compound `Cc1ccc(Sc2cncc3sc(C(N)=O)cc23)cc1` had a parasite growth of 148 ± 2.4%.

For `O=C(/C=C/c1c(C(=O)O)[nH]c2cc(Cl)cc(Cl)c12)Nc1ccccc1` [Gavestinel], the parasite growth came to 114 ± 17%.

As for `Cc1cccc(/C=C/c2ccccc2)n1`, the parasite growth turned out to be 99.2 ± 63%.

`N[C@@H](Cc1cc(CP(=O)(O)O)cc(-c2ccccc2Cl)c1)C(=O)O` returned a parasite growth of 122 ± 6.2%.

Turning to `CCN(CC)CCOC(=O)C1(c2ccc([N+](=O)[O-])cc2)CCCC1` [Nitrocaramiphen hydrochloride], the parasite growth turned out to be 99.3 ± 34%.

Take `O=c1ncccn1[C@@H]1O[C@H](CO)[C@@H](O)[C@H]1O` [Zebularine]: the parasite growth is 119 ± 12%.

As to `CCCCC1CCC(c2nc(-c3ccncc3)no2)CC1` (stereo not drawn), the parasite growth is 81.9 ± 14%.

For the compound `C[C@@H](CN1CCC(n2c(=O)[nH]c3cc(Cl)ccc32)CC1)NC(=O)c1ccc2ccccc2c1`, the parasite growth was determined as 5.93 ± 2.3%.

`CN(CC[C@@H](Oc1ccc(-c2ccccc2)cc1)c1ccc(F)cc1)CC(=O)O` [ALX 5407 hydrochloride] yielded a parasite growth of 136 ± 5.8%.

`O=C(O)c1ccc(-c2c[nH]c3ncc(-c4ccccc4)cc23)cc1C1CCCC1`: the parasite growth stood at 46.2 ± 9.6%.

The compound `COc1ccc2c(c1OC)C(=O)O[C@@H]2[C@H]1c2c(cc3c(c2OC)OCO3)CCN1C` [Noscapine hydrochloride] had a parasite growth of 129 ± 27%.

Consider `CCc1cc(-c2n[nH]c(C)c2-c2ccc3c(c2)OCCO3)c(O)cc1O`, for which the parasite growth stood at 215 ± 12%.

Compound `CN(CCCN1c2ccccc2CCc2ccccc21)CC(=O)c1ccc(Cl)cc1` [Lofepramine] showed a parasite growth of 185.3 ± 1.1%.

`CC[C@H](C)C(=O)O[C@H]1CCC=C2C=C[C@H](C)[C@H](CC[C@@H]3C[C@@H](O)CC(=O)O3)[C@H]21` [Mevastatin]: the parasite growth is 109 ± 3.3%.

As for `COC(=O)c1c(C)[nH]c(C)c1C(=O)c1ccccc1Cc1ccccc1`, the parasite growth amounted to 116 ± 37%.

`CCN(CC)CCOCCOC(=O)C1(c2ccccc2)CCCC1` [Carbetapentane citrate] came in with a parasite growth of 137 ± 18%.

`CN=c1nc(-c2ccccc2)n(-c2ccccc2)s1` registered a parasite growth of 127 ± 29%.

Compound `CC(=O)OCCNC(=O)c1cccnc1` [N-[2-(Acetoxy)ethyl]-3-pyridinecarboxamide] returned a parasite growth of 117 ± 13%.

`OC[C@H]1O[C@@H](n2cnc3c(NC4CCCC4)ncnc32)[C@H](O)[C@@H]1O` [N6-Cyclopentyladenosine]: the parasite growth turned out to be 77.4 ± 7.7%.

`CC1Nc2ccc(Cl)cc2S(=O)(=O)N1` (stereo not drawn) came in with a parasite growth of 105 ± 84%.

Consider `OCCNCCCOc1cccc(Cl)c1Cl` [2,3-DCPE hydrochloride], for which the parasite growth amounted to 103 ± 8.3%.

`C[N+](C)(C)CC[N+]1(C)Cc2c(Cl)c(Cl)c(Cl)c(Cl)c2C1` [Chlorisondamine diiodide]: the parasite growth is 168 ± 14%.

On to `N#Cc1ccccc1OCC(O)CNCCNC(=O)Nc1ccccc1` (stereo not drawn), for which the parasite growth came out at 137 ± 18%.

Take `COc1cc2ncnc(Nc3ccc(Oc4ccccc4)cc3)c2cc1OC`: the parasite growth worked out at 110 ± 20%.

Regarding `CN(N=O)C(=O)N[C@@H](C=O)[C@@H](O)[C@H](O)[C@H](O)CO` [Streptozocin], the parasite growth was found to be 137 ± 5.8%.

In turn, `CN(C)CCCC1(c2ccc(F)cc2)OCc2cc(C#N)ccc21` (stereo not drawn) [Citalopram hydrobromide] had a parasite growth of 122 ± 3.6%.

Compound `COCCOC(=O)C1=C(C)NC(C)=C(C(=O)OC(C)C)C1c1cccc([N+](=O)[O-])c1` (stereo not drawn) [Nimodipine] came in with a parasite growth of 117 ± 13%.

`CC1=NN(c2ccccc2)C(=O)C1` gave a parasite growth of 133 ± 8.7%.

For the compound `CS(=O)(=O)c1ccc(Cn2c3c(c4cc(F)cc(F)c42)CCCC3CC(=O)O)cc1` (stereo not drawn), the parasite growth came out at 120 ± 6.7%.

As to `O=C1c2ccccc2CCC1CNCCc1ccc(O)cc1` (stereo not drawn) [HEAT hydrochloride], the parasite growth was determined as 68.1 ± 13%.

The compound `Oc1nc(-c2ccc(C(F)(F)F)cc2)nc2c1CSCC2` had a parasite growth of 136 ± 21%.

`C[N+]1(C)CCC(OC(=O)C(c2ccccc2)c2ccccc2)CC1` yielded a parasite growth of 86.5 ± 39%.
